{"source": "ChEMBL document CHEMBL3988442", "about": "“University of Dundee, Small-Polar-MMV Screening Library” (2021)"}
{"target": "T1, Aspartate--tRNA(Asp/Asn) ligase (Mycobacterium tuberculosis (strain ATCC 25618 / H37Rv)) (UniProt P9WFW3)", "T1 sequence (whole entry)": "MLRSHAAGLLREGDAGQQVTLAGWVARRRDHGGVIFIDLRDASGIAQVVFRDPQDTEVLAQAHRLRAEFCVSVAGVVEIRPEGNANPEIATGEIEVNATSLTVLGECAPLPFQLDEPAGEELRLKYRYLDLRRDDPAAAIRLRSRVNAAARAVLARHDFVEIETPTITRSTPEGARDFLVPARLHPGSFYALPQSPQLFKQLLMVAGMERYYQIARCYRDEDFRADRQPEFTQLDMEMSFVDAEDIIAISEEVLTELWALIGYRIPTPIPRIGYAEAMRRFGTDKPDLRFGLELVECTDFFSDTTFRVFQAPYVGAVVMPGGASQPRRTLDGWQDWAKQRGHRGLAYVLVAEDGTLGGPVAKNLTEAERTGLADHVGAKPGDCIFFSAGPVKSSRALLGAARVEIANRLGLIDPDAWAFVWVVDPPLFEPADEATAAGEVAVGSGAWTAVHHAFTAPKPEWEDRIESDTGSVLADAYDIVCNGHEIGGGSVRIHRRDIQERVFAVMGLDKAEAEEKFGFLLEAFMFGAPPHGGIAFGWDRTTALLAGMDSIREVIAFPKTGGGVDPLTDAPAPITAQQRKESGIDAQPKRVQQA", "experiment": "Assay for Asp RNA synthetase-1 from Mycobacterium tuberculosis", "format": "functional", "design": "scale not given: direction of the effect not stated beside the values", "conditions": "30 µM", "units": {"Percent Effect": "%"}}
{"smiles": "Cn1cnnc1C1CCCN(C(=O)NCCOc2ccccc2)C1", "note": "(stereo not given)", "Percent Effect": -4.29}
{"smiles": "Cc1ccc(CNC(=O)CCSCc2csc(C)n2)cn1", "Percent Effect": -3.37}
{"smiles": "CC1=Nc2c(c(=O)[nH]n2C(C)C)C(c2ccccc2)S1", "note": "(stereo not given)", "Percent Effect": 1.45}
{"smiles": "Fc1cnc(N2CCn3cc(CNc4ccccn4)nc3C2)nc1", "Percent Effect": 1.02}
{"smiles": "Cc1ccc(NC2CCN(C(=O)c3n[nH]c4ccccc34)CC2)nn1", "Percent Effect": 0.985}
{"smiles": "Cc1ccc(C(=O)N2CCc3c(CNS(C)(=O)=O)cncc3C2)o1", "Percent Effect": 9.11}
{"smiles": "Cc1ncc2c(n1)CN(CC(=O)Nc1nncs1)CC2", "Percent Effect": -3.23}
{"smiles": "Cc1occc1C(=O)N1CCC2(CCCN(CC3CCC3)C2=O)C1", "note": "(stereo not given)", "Percent Effect": -2.62}
{"smiles": "CN1CCN(Cc2cnc3n2CCN(Cc2cccs2)C3)CC1", "Percent Effect": 5.52}
{"smiles": "Cn1cc(C(=O)NC2CCN(C(=O)NCC3CCSCC3)CC2)cn1", "Percent Effect": 3.16}
{"smiles": "O=C(NCC(Cc1cccc(F)c1)N1CCCC1=O)c1ccccc1", "note": "(stereo not given)", "Percent Effect": -2.27}
{"smiles": "O=C(Nc1ccccc1F)N(CCO)Cc1ccsc1", "Percent Effect": -3.39}
{"smiles": "CN1CCCN(C(=O)NCc2csc(Br)c2)CC1", "Percent Effect": 0.175}
{"smiles": "CC1(C)OCC(CNC(=O)c2cnn(-c3ccc(Cl)cc3)c2N)O1", "note": "(stereo not given)", "Percent Effect": 2.4}
{"smiles": "c1cnc(-c2nc(CN3CCOC(Cn4cncn4)C3)cs2)nc1", "note": "(stereo not given)", "Percent Effect": 9.26}
{"smiles": "CCOCCC(=O)N1CCCC(c2ncc[nH]2)C1", "note": "(stereo not given)", "Percent Effect": -0.374}
{"smiles": "COc1ccc(COCC(O)CNC(=O)c2cccnc2)cc1", "note": "(stereo not given)", "Percent Effect": -1.27}
{"smiles": "Cc1nc(C)n(C2CCCN(C(=O)c3csnn3)C2)n1", "note": "(stereo not given)", "Percent Effect": 9.97}
{"smiles": "CC(C)Sc1nnc(CCNC(=O)OC(C)(C)C)o1", "Percent Effect": -0.987}
{"smiles": "Cc1ccc(C(=O)N2CCCC(C(=O)N3CCCCC3)C2)c(O)c1", "note": "(stereo not given)", "Percent Effect": -0.062}
{"smiles": "COCCN1CCN(C(=O)c2cc(C(C)C)on2)[C@H]2CS(=O)(=O)C[C@H]21", "Percent Effect": -3.12}
{"smiles": "CN1CCCN(c2nccc(-c3c[nH]nc3C3CCCCC3)n2)CC1", "Percent Effect": 14.1}
{"smiles": "c1ccc(Cn2cc3c(n2)C(COCC2CC2)OCC3)nc1", "note": "(stereo not given)", "Percent Effect": 4.12}
{"smiles": "O=S(=O)(CCNCc1cccc2c1OCCO2)N1CCOCC1", "Percent Effect": -2.82}
{"smiles": "COc1cc2nc(C)n(CC(=O)NCCCN(C)C)c(=O)c2cc1OC", "Percent Effect": -0.232}
{"smiles": "CC(=O)N1CCC2(CC1)CC[C@@]1(C(=O)N(C)C)CN(S(C)(=O)=O)C[C@@H]21", "Percent Effect": -1.99}
{"smiles": "CCC1=N[C@@]2(CC[C@@H]3CN(S(=O)(=O)N(C)C)C[C@@H]32)C(=O)N1CC(C)C", "Percent Effect": 2}
{"smiles": "CC(NC(=O)N(C)Cc1ccc(Cl)s1)c1ccccn1", "note": "(stereo not given)", "Percent Effect": -2.02}
{"smiles": "CN(Cc1ccc(C#N)cc1)Cc1noc(C(C)(C)C)n1", "Percent Effect": -2.67}
{"smiles": "COCc1nc(CNC2CCSCC2)no1", "Percent Effect": -4}
{"smiles": "COc1c(C2CCCN2CC(=O)Nc2nc(C)cs2)c(C)nn1C", "note": "(stereo not given)", "Percent Effect": -3}
{"smiles": "CC(c1nc(C2CC2)no1)N1CCN(Cc2cccc(C#N)c2)CC1", "note": "(stereo not given)", "Percent Effect": -3.08}
{"smiles": "Cc1cc2cc(C(=O)N3CC[C@H](O)[C@]4(CCCO4)C3)ccc2o1", "Percent Effect": 1.13}
{"smiles": "Cc1ccc(NC(=O)N2C[C@H]3CC[C@@H]2CN(Cc2cscn2)C3)cc1", "Percent Effect": -2.57}
{"smiles": "Cc1ccccc1-c1cc(C(=O)NCCN2CCCS2(=O)=O)[nH]n1", "Percent Effect": -2.39}
{"smiles": "CN(Cc1cccnc1)CC1CCCN1c1cccnn1", "note": "(stereo not given)", "Percent Effect": 1.15}
{"smiles": "CN1N=C(C(=O)N(Cc2ccco2)C2CC2)CCC1=O", "Percent Effect": -2.73}
{"smiles": "CC(C)(C)n1ncc2c1NC(=O)CC2c1ccccc1", "note": "(stereo not given)", "Percent Effect": -5}
{"smiles": "COc1ccc(CCNC(=O)NC2CCCC2)cc1OC", "Percent Effect": 2.58}
{"smiles": "CCOCC1CN(C(=O)C2=CCCC2)Cc2cnn(CC)c21", "note": "(stereo not given)", "Percent Effect": -0.107}
{"target": "Shiga toxin 2 (Escherichia coli O157:H7) (UniProt P09385+P09386)", "experiment": "E. coli 0.157:H7 Shiga Toxin SOP - stx2 screening assay", "format": "functional", "design": "scale not given: direction of the effect not stated beside the values", "conditions": "30 µM", "units": {"Percent Effect": "%"}}
{"smiles": "Cn1cnnc1C1CCCN(C(=O)NCCOc2ccccc2)C1", "note": "(stereo not given)", "Percent Effect": -30.2}
{"smiles": "Cc1ccc(CNC(=O)CCSCc2csc(C)n2)cn1", "Percent Effect": -2.37}
{"smiles": "CC1=Nc2c(c(=O)[nH]n2C(C)C)C(c2ccccc2)S1", "note": "(stereo not given)", "Percent Effect": 1.24}
{"smiles": "Fc1cnc(N2CCn3cc(CNc4ccccn4)nc3C2)nc1", "Percent Effect": -67.4}
{"smiles": "Cc1ccc(NC2CCN(C(=O)c3n[nH]c4ccccc34)CC2)nn1", "Percent Effect": -18.6}
{"smiles": "Cc1ccc(C(=O)N2CCc3c(CNS(C)(=O)=O)cncc3C2)o1", "Percent Effect": -21}
{"smiles": "Cc1ncc2c(n1)CN(CC(=O)Nc1nncs1)CC2", "Percent Effect": -20.4}
{"smiles": "Cc1occc1C(=O)N1CCC2(CCCN(CC3CCC3)C2=O)C1", "note": "(stereo not given)", "Percent Effect": -2.14}
{"smiles": "CN1CCN(Cc2cnc3n2CCN(Cc2cccs2)C3)CC1", "Percent Effect": -18.8}
{"smiles": "Cn1cc(C(=O)NC2CCN(C(=O)NCC3CCSCC3)CC2)cn1", "Percent Effect": -2.79}
{"smiles": "O=C(NCC(Cc1cccc(F)c1)N1CCCC1=O)c1ccccc1", "note": "(stereo not given)", "Percent Effect": -0.947}
{"smiles": "O=C(Nc1ccccc1F)N(CCO)Cc1ccsc1", "Percent Effect": 20.3}
{"smiles": "CN1CCCN(C(=O)NCc2csc(Br)c2)CC1", "Percent Effect": 14.5}
{"smiles": "CC1(C)OCC(CNC(=O)c2cnn(-c3ccc(Cl)cc3)c2N)O1", "note": "(stereo not given)", "Percent Effect": 47.4}
{"smiles": "c1cnc(-c2nc(CN3CCOC(Cn4cncn4)C3)cs2)nc1", "note": "(stereo not given)", "Percent Effect": 18.3}
{"smiles": "CCOCCC(=O)N1CCCC(c2ncc[nH]2)C1", "note": "(stereo not given)", "Percent Effect": -22.5}
{"smiles": "COc1ccc(COCC(O)CNC(=O)c2cccnc2)cc1", "note": "(stereo not given)", "Percent Effect": -12.2}
{"smiles": "Cc1nc(C)n(C2CCCN(C(=O)c3csnn3)C2)n1", "note": "(stereo not given)", "Percent Effect": 18.7}
{"smiles": "CC(C)Sc1nnc(CCNC(=O)OC(C)(C)C)o1", "Percent Effect": -76.8}
{"smiles": "Cc1ccc(C(=O)N2CCCC(C(=O)N3CCCCC3)C2)c(O)c1", "note": "(stereo not given)", "Percent Effect": 20.6}
{"smiles": "COCCN1CCN(C(=O)c2cc(C(C)C)on2)[C@H]2CS(=O)(=O)C[C@H]21", "Percent Effect": -5.69}
{"smiles": "CN1CCCN(c2nccc(-c3c[nH]nc3C3CCCCC3)n2)CC1", "Percent Effect": -32.4}
{"smiles": "c1ccc(Cn2cc3c(n2)C(COCC2CC2)OCC3)nc1", "note": "(stereo not given)", "Percent Effect": -12.1}
{"smiles": "O=S(=O)(CCNCc1cccc2c1OCCO2)N1CCOCC1", "Percent Effect": -39}
{"smiles": "COc1cc2nc(C)n(CC(=O)NCCCN(C)C)c(=O)c2cc1OC", "Percent Effect": -51.4}
{"smiles": "CC(=O)N1CCC2(CC1)CC[C@@]1(C(=O)N(C)C)CN(S(C)(=O)=O)C[C@@H]21", "Percent Effect": -10.1}
{"smiles": "CCC1=N[C@@]2(CC[C@@H]3CN(S(=O)(=O)N(C)C)C[C@@H]32)C(=O)N1CC(C)C", "Percent Effect": 9.58}
{"smiles": "CC(NC(=O)N(C)Cc1ccc(Cl)s1)c1ccccn1", "note": "(stereo not given)", "Percent Effect": -6.3}
{"smiles": "CN(Cc1ccc(C#N)cc1)Cc1noc(C(C)(C)C)n1", "Percent Effect": -19}
{"smiles": "COCc1nc(CNC2CCSCC2)no1", "Percent Effect": 9.42}
{"smiles": "COc1c(C2CCCN2CC(=O)Nc2nc(C)cs2)c(C)nn1C", "note": "(stereo not given)", "Percent Effect": -14.6}
{"smiles": "CC(c1nc(C2CC2)no1)N1CCN(Cc2cccc(C#N)c2)CC1", "note": "(stereo not given)", "Percent Effect": 9.24}
{"smiles": "Cc1cc2cc(C(=O)N3CC[C@H](O)[C@]4(CCCO4)C3)ccc2o1", "Percent Effect": -10.1}
{"smiles": "Cc1ccc(NC(=O)N2C[C@H]3CC[C@@H]2CN(Cc2cscn2)C3)cc1", "Percent Effect": 8.71}
{"smiles": "Cc1ccccc1-c1cc(C(=O)NCCN2CCCS2(=O)=O)[nH]n1", "Percent Effect": -11.4}
{"smiles": "CN(Cc1cccnc1)CC1CCCN1c1cccnn1", "note": "(stereo not given)", "Percent Effect": 6}
{"smiles": "CN1N=C(C(=O)N(Cc2ccco2)C2CC2)CCC1=O", "Percent Effect": 1.36}
{"smiles": "CC(C)(C)n1ncc2c1NC(=O)CC2c1ccccc1", "note": "(stereo not given)", "Percent Effect": 22}
{"smiles": "COc1ccc(CCNC(=O)NC2CCCC2)cc1OC", "Percent Effect": -10.6}
{"smiles": "CCOCC1CN(C(=O)C2=CCCC2)Cc2cnn(CC)c21", "note": "(stereo not given)", "Percent Effect": 3.46}
